# Results: PubChem BioAssay (Tox21)
# Where “and” joins values, the source holds several entries; their conditions need not be identical. Equal entries are not always repeated. Inconclusive results are not listed. Some structures have more than one record in an assay (separate samples or runs), and their calls can disagree. Calls of active or inactive are those of the source. The call rests on the fitted dose curve; in most records, active means well fitted cell-killing curve with a large enough effect in the repeat runs; inconclusive means weak or mixed curves, or effect the other way; inactive means no such curve, though single readings can be large or run the other way.
# Assay: qHTS assay for identifying genotoxic compounds that show differential cytotoxicity against isogenic chicken DT40 cell lines with known DNA damage response pathways - Rev3 mutant cell line (AID 743014); further: nearly all actives have a fitted effect of over 55% in size
# Conditions: chicken DT40 Rev3-/- viability, CellTiter-Glo, 40 h; series mostly up to 68.4 µM
# Text: National Center for Advancing Translational Sciences [NCATS]
# NIH Chemical Genomics Center [NCGC]
# U.S. Environmental Protection Agency [EPA]
# National Institutes of Environmental Health Sciences [NIEHS]
# National Toxicology Program [NTP]
# U.S. Food and Drug Administration [FDA]
# DNA repair pathways play a critical role in cellular homeostasis by repairing DNA damage induced by endogenous processes and xenobiotics. Isogenic chicken DT40 cell lines deficient in different DNA repair pathways can be used to identify genotoxic compounds and aid in characterizing the nature of the DNA damage induced. Two DNA repair-deficient cell lines with disrupted genes, Rad54/Ku70 or Rev3, were used to screen the Tox21 10K compound library. Possible genotoxicity was based on the presence of a significant increase in cytotoxicity in one or more of the DNA repair-deficient cell lines compared to that observed in the parental DNA repair-proficient cell line. CellTiter Glo viability assay (Promega, Madison, WI) was used to measure cell viability in these cells after compound treatment. This assay includes the data from the Rev3 mutant cell line.
# Tox21 Assay Protocol Summary:
# 300 DT40 mutant cells in 5 uL/well were dispensed into white, solid-bottom 1536-well plates using a Multidrop Combi (ThermoFisher Scientific, Waltham, MA) dispenser. After the assay plates were incubated at 37 C/5% CO2 for approximately 0.5 hour, 23 nL of compounds dissolved in DMSO, positive controls or DMSO only was transferred into the assay plate by a pintool work station (Kalypsys, San Diego, CA). The assay plates were incubated at 37 C/5% CO2 for 40 hours. After 5 uL per well of CellTiter-Glo reagent was added into each well of the assay plates, the plates were incubated for 30 min at room temperature and the luminescence intensity of the plates was measured using a ViewLux (PerkinElmer, Shelton, CT) plate reader.
# On the % scale 0 is the no-effect control and ±100 the full control effect; potency means the concentration at half of the fitted maximal effect.
row,Structure (SMILES),Potency
1,CCN(CC)C(=S)[S-].CCN(CC)C(=S)[S-].[Zn+2],1.08 µM (active)
2,Cc1cc(C)c(C2=C(OC(=O)CC(C)(C)C)C3(CCCC3)OC2=O)c(C)c1,inactive
3,ClC1=C(Cl)C2(Cl)C3C(Cl)C=CC3C1(Cl)C2(Cl)Cl (stereo not given),30.6 µM (active)
4,CC(C)(C)C(O)/C(=C\c1ccc(Cl)cc1Cl)n1cncn1 (stereo not given),18.6 µM (active)
5,C[C@@H]1O[C@@H](O[C@@H]2C=C3CC[C@@H]4[C@H](CC[C@]5(C)[C@@H](c6ccc(=O)oc6)CC[C@]45O)[C@@]3(C)CC2)[C@H](O)[C@H](O)[C@H]1O,0.101 µM (active)
6,COc1cc(N)c(Cl)cc1C(=O)NC1CN2CCC1CC2 (stereo not given),inactive
7,CCCOCC(=Nc1ccc(Cl)cc1C(F)(F)F)n1ccnc1,4.32 µM (active)
8,COc1ccc(OC)c(CC(C)N)c1 (stereo not given),inactive
9,O=C(O)C1C2CCC(O2)C1C(=O)O (stereo not given),inactive
10,CC(C)CC(C)(c1ccc(O)cc1)c1ccc(O)cc1,27.4 µM (active) and 38.6 µM (active)
11,CCOc1cc(C(C)(C)C)ccc1C1COC(c2c(F)cccc2F)=N1 (stereo not given),23.4 µM (active)
12,O=[N+]([O-])c1ccc2ccc3cccc4ccc1c2c34,inactive
13,CC1(c2ccc(Oc3ccccc3)cc2)OC(=O)N(Nc2ccccc2)C1=O (stereo not given),0.869 µM (active)
14,CCCCCCCCCBr,inactive
15,Clc1ccc(C(Cl)(Cl)Cl)c(Cl)c1,inactive
16,N#CSCSC#N,1.98 µM (active) and 1.91 µM (active)
17,CCCCN(CCCC)C(=S)[S-].CCCCN(CCCC)C(=S)[S-].[Zn+2],inactive
18,Clc1ccc(CO/N=C(\Cn2ccnc2)c2ccc(Cl)cc2Cl)c(Cl)c1,26.6 µM (active)
19,O=CC(Br)(Br)Br,24.3 µM (active)
20,O=C(Nc1ccc2[nH]ccc2c1)c1cc2cc(F)ccc2n1Cc1cccc(F)c1,27.3 µM (active)

row,Structure (SMILES),Potency
1,O=C(O)COc1nc(Cl)c(Cl)cc1Cl,57.4 µM (active)
2,C[C@H]1CC[C@@H]2[C@@H](C)[C@H]3[C@H](C[C@H]4[C@@H]5CC=C6CC(O[C@@H]7O[C@H](CO)[C@H](O)[C@H](O[C@@H]8O[C@H](CO)[C@@H](O)[C@H](O)[C@H]8O)[C@H]7O[C@H]7O[C@@H](C)[C@H](O)[C@@H](O)[C@H]7O)CC[C@]6(C)[C@H]5CC[C@]34C)N2C1 (stereo not given in full),inactive
3,CC(C)C1CCC(Cc2ccc(Cl)cc2)C1(O)Cn1cncn1 (stereo not given),13.5 µM (active)
4,O=[N+]([O-])O.O=[N+]([O-])O.[Cd],27.3 µM (active)
5,O=c1ssc(Cl)c1Cl,2.17 µM (active)
6,Clc1ccc(C(c2ccccc2Cl)C(Cl)(Cl)Cl)cc1 (stereo not given),45.1 µM (active)
7,CCCCCCCCCCCCCCCC[n+]1ccccc1,380 nM (active) [middle of 4 runs]
8,[Cd+2].[Cl-].[Cl-],13.8 µM (active) and 27.3 µM (active)
9,Fc1cccc(Cl)c1CCl,inactive
10,Oc1ccc(C2(c3ccc(O)cc3)c3ccccc3-c3ccccc32)cc1,43.3 µM (active)
11,CCOC(=O)OC1=C(c2cc(C)ccc2C)C(=O)NC12CCC(OC)CC2 (stereo not given),30.6 µM (active)
12,CCCCOCN(C(=O)CCl)c1c(CC)cccc1CC,9.69 µM (active)
13,CCCN(CC)CC1COC2(CCC(C(C)(C)C)CC2)O1 (stereo not given),0.686 µM (active)
14,CN(C)CCc1c[nH]c2cccc(O)c12,60.5 µM (active)
15,C=CCC1=C(C)C(OC(=O)C2C(C=C(C)C)C2(C)C)CC1=O (stereo not given),16.8 µM (active)
16,O=[N+]([O-])c1ccc(Oc2ccc(C(F)(F)F)cc2[N+](=O)[O-])cc1,17.2 µM (active)
17,CC(C)N1C(=O)N(c2ccccc2)CSC1=NC(C)(C)C,19.3 µM (active)
18,CN(C)[C@@H]1C(=O)C(C(N)=O)=C(O)[C@@]2(O)C(=O)C3=C(O)c4c(O)ccc(Cl)c4[C@@](C)(O)[C@H]3C[C@@H]12,inactive and 55.6 µM (active)
19,CC1(C)CN=C(NN=C(/C=C/c2ccc(C(F)(F)F)cc2)/C=C/c2ccc(C(F)(F)F)cc2)NC1,3.86 µM (active)
20,CCOP(=S)(OCC)OC(Cl)C(Cl)(Cl)Cl (stereo not given),inactive
